Measured values: the supplement of paper PMC12350171
Where a name gives a salt, the structure may show the parent alone. Values without a mark were called inactive.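 How the source made its calls: active = AUC significantly below DMSO controls by Student t-fit with adjusted P under 0.01; inactive = not significantly reduced.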

Test system: Haemophilus parainfluenzae
Experiment: growth AUC normalised to DMSO control (fraction of control); higher = less growth inhibition, active = hit call of the paper
Conditions: 20 µM
Outline: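 Hemin and NAD were added to the medium for Haemophilus parainfluenzae. All pathogens, after two anaerobic passages, were inoculated at a starting OD578 of 0.01 into pre-reduced mGAM plates with 20 μM compound and 1% DMSO under breathable seals, and OD578 was read hourly for 24 h in three biological replicates. AUC of each growth curve was obtained with the trapezoidal rule up to the exponential-to-stationary transition and normalised to DMSO controls from the same plate.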

Compound	growth AUC normalised to DMSO control
C[C@]12CCC(=O)C=C1CC[C@@H]1[C@@H]2C(=O)C[C@@]2(C)[C@H]1CC[C@]2(O)C(=O)CO [Cortisone]	0.971
O=P(O)(O)C(Cl)(Cl)P(=O)(O)O [Clodronate disodium]	0.965
O=C(O)c1cn(C2CC2)c2cc(N3CCNCC3)c(F)cc2c1=O [Ciprofloxacin hydrochloride monohydrate]	0.0495 (active)
CCCCCCCN(CC)CCCC(O)c1ccc(NS(C)(=O)=O)cc1 (stereo unspecified) [Ibutilide fumarate]	0.938
c1ccc(-c2ccc(C(c3ccccc3)n3ccnc3)cc2)cc1 (stereo unspecified) [Bifonazole]	0.998
CC1CS(=O)(=O)CCN1/N=C/c1ccc([N+](=O)[O-])o1 (stereo unspecified) [Nifurtimox]	0.596 (active)
COc1cc2nc(N3CCN(C(=O)C4CCCO4)CC3)nc(N)c2cc1OC (stereo unspecified) [Terazosin hydrochloride]	0.978
CN(C)CCCN1c2ccccc2CCc2ccc(Cl)cc21 [Clomipramine hydrochloride]	0.922
CC(=O)O[C@H]1C[C@@H]2CC[C@@H]3[C@H](CC[C@@]4(C)[C@H]3C[C@H]([N+]3(C)CCCCC3)[C@@H]4OC(C)=O)[C@@]2(C)C[C@@H]1N1CCCCC1 [Vecuronium bromide]	1.05
COc1ccccc1N1CCN(CCCNc2cc(=O)n(C)c(=O)n2C)CC1 [Urapidil hydrochloride]	0.979
NS(=O)(=O)c1cc(C2(O)NC(=O)c3ccccc32)ccc1Cl (stereo unspecified) [Chlorthalidone]	1.01
